From PubChem BioAssay (NCATS)
Results filed as inconclusive are left out. Active and inactive are the calls of the source. Unless noted, the call rests on the fitted dose curve; in most records, active means well fitted curve in either direction with a large enough effect (not every such curve was filed as active); inconclusive means small, poorly fitted or top-dose-only effect, or another doubt; inactive means flat fitted curve, though single readings scatter.

What was measured:
[1] = target: Lysosomal acid glucosylceramidase (Homo sapiens) (UniProt P04062); experiment: Glucocerebrosidase-p2 (AID 348; in the data active means potency below about 10 µM; further: potency means the concentration at half of the fitted maximal effect); details: purified GBA, blue fluorogenic substrate, 40 min
Sequence of Lysosomal acid glucosylceramidase (Homo sapiens) (P04062 whole entry, looked up): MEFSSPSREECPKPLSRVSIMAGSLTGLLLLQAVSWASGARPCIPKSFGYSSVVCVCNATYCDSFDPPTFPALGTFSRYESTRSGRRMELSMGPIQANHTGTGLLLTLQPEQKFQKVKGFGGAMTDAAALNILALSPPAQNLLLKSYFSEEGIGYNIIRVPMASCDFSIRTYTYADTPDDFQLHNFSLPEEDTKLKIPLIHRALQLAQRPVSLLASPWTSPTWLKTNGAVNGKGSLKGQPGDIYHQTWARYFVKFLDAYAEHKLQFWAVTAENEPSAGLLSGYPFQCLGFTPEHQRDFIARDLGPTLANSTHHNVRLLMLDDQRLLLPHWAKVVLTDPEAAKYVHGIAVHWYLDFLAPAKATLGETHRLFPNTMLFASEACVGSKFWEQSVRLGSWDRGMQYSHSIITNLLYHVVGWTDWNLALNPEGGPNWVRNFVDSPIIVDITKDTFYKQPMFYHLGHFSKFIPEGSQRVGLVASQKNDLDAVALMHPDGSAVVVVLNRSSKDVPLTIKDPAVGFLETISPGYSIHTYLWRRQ
Method in brief: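 Compounds titrated from 0.6 nM upwards against 0.2 nM enzyme in pH 5.9 citric acid/KH2PO4, taurocholate, tween-20; blue fluorogenic substrate 80 uM, 40 min room temperature, stopped and read Ex 365/Em 440 for AC50.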

[2] = AP1 Signaling Pathway (AID 357); details: ME-180 AP-1-bla reporter, EGF-induced, beta-lactamase ratio, 5 h; at 7.69 µM (top of the series) unless noted;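 further: ME-180 reporter cells stimulated with EGF at its EC50 level; on the % scale 0 is the no-effect control and ±100 the full control effect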
Method in brief: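 Cells are seeded overnight, exposed to compound titrations and an EC50 level of EGF for 5 hours at 37 °C, then loaded with CCF4 dye for 2.5 hours. Beta-lactamase activity under the AP-1 element is read as a blue/green ratio.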

[3] = target: Cytochrome P450 1A2 (Homo sapiens) (UniProt P05177); experiment: p450-cyp1a2 (AID 410; calls by dose curve; further: potency means the concentration at half of the fitted maximal effect;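 on activity change, negative = inhibition: -100% = full effect of reference inhibitor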); details: recombinant CYP1A2, luciferin-ME demethylation, luminescence; series mostly up to 57 µM
Sequence of Cytochrome P450 1A2 (Homo sapiens) (P05177 whole entry, looked up): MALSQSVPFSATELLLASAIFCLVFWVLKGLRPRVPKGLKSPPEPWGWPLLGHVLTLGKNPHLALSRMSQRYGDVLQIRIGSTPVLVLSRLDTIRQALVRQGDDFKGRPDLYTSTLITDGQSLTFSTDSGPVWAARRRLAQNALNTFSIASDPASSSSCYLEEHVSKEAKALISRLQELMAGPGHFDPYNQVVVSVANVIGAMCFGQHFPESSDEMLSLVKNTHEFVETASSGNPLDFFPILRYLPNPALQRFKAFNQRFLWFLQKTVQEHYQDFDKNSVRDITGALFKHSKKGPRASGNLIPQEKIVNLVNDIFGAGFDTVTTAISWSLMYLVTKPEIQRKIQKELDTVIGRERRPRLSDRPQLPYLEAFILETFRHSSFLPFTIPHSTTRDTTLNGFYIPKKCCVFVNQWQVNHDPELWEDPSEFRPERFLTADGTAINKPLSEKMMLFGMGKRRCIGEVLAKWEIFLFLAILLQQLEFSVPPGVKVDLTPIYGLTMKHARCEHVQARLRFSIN
Method in brief: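 Inhibition was calculated relative to 57 uM furafylline (full inhibition). The reaction used human CYP1A2 at 20nM with Luciferin-ME at its Km, 100uM, driven by an NADPH-regenerating system for 60 min at room temperature.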

[4] = NFAT Signaling Pathway (AID 444); details: Jurkat NFAT-bla M1, carbachol, beta-lactamase ratio, 5 h; at 7.69 µM (top of the series) unless noted;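 further: carbachol stimulus at about its EC50 of 1 µM final; on the % scale 0 is the no-effect control and ±100 the full control effect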
Method in brief: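 Jurkat cells with NFAT-driven β-lactamase reporter and co-expressed M1 receptor, stimulated with carbachol (final 1 uM, ~EC50), compound titration, 5 h at 37 °C. CCF4 loaded 1 h at RT; 460/530 nm ratio gave %activity and AC50.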

[5] = Stat Signaling Pathway (AID 446); details: ME-180 SIE beta-lactamase reporter, IL-6 stimulated, 5 h; at 7.69 µM (top of the series) unless noted;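 further: ME-180 cervical cancer cells given 40 pM IL-6 alongside compound; SIE-controlled beta-lactamase reporter measured as 460/530 nm FRET emission ratio; on the % scale 0 is the no-effect control and ±100 the full control effect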
Method in brief: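 ME-180 SIE-bla cells; overnight plating; cpd + IL-6 40 pM, 5 h, 37 C; LiveBLAzer 2.5 h RT; 460/530 nm emission ratio. Normalized to 300 pM IL-6 and 125 nM JAK inhibitor controls.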

[6] = target: Glucocorticoid receptor (Homo sapiens) (UniProt P04150); experiment: GR-EFC Redistribution (AID 451; calls by dose curve; further: potency means the concentration at half of the fitted maximal effect); details: CHO-K1 GR-EFC translocation, beta-gal luminescence, 2 h
Sequence of Glucocorticoid receptor (Homo sapiens) (P04150 whole entry, looked up, the tested form may be a part): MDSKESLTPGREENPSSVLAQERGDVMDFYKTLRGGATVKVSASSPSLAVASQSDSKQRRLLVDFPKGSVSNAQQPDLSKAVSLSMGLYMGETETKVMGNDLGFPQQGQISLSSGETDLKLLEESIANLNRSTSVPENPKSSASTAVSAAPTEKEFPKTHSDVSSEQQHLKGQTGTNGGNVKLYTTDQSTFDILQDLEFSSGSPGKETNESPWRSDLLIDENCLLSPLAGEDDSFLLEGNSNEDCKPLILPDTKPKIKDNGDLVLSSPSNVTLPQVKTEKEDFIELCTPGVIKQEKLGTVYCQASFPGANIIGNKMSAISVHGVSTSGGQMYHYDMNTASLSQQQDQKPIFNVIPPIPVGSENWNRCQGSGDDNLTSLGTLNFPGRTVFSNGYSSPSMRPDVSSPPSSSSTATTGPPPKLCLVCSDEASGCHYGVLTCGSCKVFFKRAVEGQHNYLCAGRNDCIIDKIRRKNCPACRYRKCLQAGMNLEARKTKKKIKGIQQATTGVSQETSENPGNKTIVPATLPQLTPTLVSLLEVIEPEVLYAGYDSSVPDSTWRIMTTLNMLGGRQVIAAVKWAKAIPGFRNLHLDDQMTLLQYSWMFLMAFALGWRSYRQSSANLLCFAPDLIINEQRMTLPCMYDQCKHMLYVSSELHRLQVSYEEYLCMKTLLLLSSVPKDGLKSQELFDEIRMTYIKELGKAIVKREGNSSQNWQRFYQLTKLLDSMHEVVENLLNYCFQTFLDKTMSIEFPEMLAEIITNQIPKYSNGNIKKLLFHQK
Method in brief: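 CHO-K1 cells expressing nuclear EA and GR-ED fragments of b-gal; compounds titrated up to 46 uM final, 2 h at 37 C. GR nuclear translocation read as complemented b-gal luminescence after 1 h RT detection.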

[7] = target: Cytochrome P450 3A4 (Homo sapiens) (UniProt P08684); experiment: qHTS Assay for Inhibitors and Substrates of Cytochrome P450 3A4 (AID 884; active means well fitted curve in the direction sought with a large enough effect; an effect the other way counts as inactive or inconclusive; further: nearly all actives have a fitted effect of over 50% in size; further: potency means the concentration at half of the fitted maximal effect); details: recombinant CYP3A4, Luciferin-PPXE luminescence; series mostly up to 57.1 µM
Sequence of Cytochrome P450 3A4 (Homo sapiens) (P08684 whole entry, looked up): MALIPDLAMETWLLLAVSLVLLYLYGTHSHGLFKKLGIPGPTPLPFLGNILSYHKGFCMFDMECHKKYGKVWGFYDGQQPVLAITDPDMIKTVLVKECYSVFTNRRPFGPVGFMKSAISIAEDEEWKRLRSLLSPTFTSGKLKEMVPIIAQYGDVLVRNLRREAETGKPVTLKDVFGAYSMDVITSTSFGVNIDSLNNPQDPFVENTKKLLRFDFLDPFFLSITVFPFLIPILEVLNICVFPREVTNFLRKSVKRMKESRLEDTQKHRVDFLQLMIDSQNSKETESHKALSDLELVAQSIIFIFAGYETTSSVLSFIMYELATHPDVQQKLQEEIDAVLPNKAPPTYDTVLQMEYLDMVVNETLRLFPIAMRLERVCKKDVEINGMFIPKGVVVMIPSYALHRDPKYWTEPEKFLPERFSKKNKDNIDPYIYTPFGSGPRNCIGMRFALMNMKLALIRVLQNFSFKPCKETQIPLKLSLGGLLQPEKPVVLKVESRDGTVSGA
Method in brief: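 20 nM human CYP3A4 with 25 uM Luciferin-PPXE (at KM) in 200 mM KPO4, preincubated 10 min with compound; NADPH regeneration started a 60 min RT reaction. Luciferin detected by luminescence, normalized to 57 uM ketoconazole as full inhibition.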

[8] = target: Cytochrome P450 3A4 (Homo sapiens) (UniProt P08684); experiment: qHTS Assay for Activators of Cytochrome P450 3A4 (AID 885; active means well fitted curve in the direction sought with a large enough effect; an effect the other way counts as inactive or inconclusive; further: nearly all actives have a fitted effect of over 65% in size; further: potency means the concentration at half of the fitted maximal effect); details: recombinant CYP3A4, Luciferin-PPXE luminescence, 60 min; series mostly up to 57.1 µM
Method in brief: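 20nM CYP3A4 + 25uM Luciferin-PPXE (=KM), 200mM KPO4; cpd 10 min RT; NADPH regen, 60 min RT; stop w/ detection buffer, 20 min; luminescence. Normalized to 57 uM ketoconazole.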

[9] = target: Cytochrome P450 2C19 (Homo sapiens) (UniProt P33261); experiment: qHTS Assay for Inhibitors and Substrates of Cytochrome P450 2C19 (AID 899; active means well fitted curve in the direction sought with a large enough effect; an effect the other way counts as inactive or inconclusive; further: potency means the concentration at half of the fitted maximal effect; nearly all actives have a fitted effect of over 60% in size); details: recombinant CYP2C19, luciferin-H EGE luminescence; series mostly up to 57.1 µM
Sequence of Cytochrome P450 2C19 (Homo sapiens) (P33261 whole entry, looked up): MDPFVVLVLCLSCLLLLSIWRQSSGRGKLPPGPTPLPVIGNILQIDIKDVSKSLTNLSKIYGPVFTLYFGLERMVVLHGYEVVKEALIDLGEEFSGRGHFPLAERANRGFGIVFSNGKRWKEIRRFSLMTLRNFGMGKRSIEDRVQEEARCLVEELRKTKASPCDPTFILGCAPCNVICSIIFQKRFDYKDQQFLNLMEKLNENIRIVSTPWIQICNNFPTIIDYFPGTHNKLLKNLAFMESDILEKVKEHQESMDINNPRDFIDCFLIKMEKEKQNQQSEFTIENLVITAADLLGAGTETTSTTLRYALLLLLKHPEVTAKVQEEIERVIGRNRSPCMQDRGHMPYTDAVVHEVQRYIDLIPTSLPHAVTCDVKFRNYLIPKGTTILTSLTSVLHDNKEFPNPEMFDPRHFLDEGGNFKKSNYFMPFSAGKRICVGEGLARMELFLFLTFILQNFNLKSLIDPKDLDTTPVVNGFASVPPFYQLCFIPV
Method in brief: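 5 nM human CYP2C19 with 10uM Luciferin-H EGE (at KM) in 50mM KPO4, compound preincubated 10 min at 37C, then NADPH regeneration for 60 min at 37C. Luciferin read by luminescence after detection reagent; normalized to 57uM ketoconazole as full inhibition.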

[10] = qHTS Assay for Lipid Storage Modulators (AID 1519; calls by dose curve); details: Drosophila S3 cells, BODIPY lipid droplet/cell ratio, laser cytometry, cells loaded with oleic acid; for activity change, negative = inhibition: at 57.5 µM (top of the series)
Method in brief: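 Cells seeded at 5,000 per well were treated with compounds over a concentration series and loaded with oleic acid (400 uM, as added). Lipid droplet fluorescence (488 nm excitation, 500-530 nm channel) was read by laser-scanning cytometry and normalized to 20 uM Triacsin C.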

[11] = Primary qHTS for small molecule stabilizers of the endoplasmic reticulum resident proteome: Secreted ER Calcium Modulated Protein (SERCaMP) assay (AID 1508630; active means well fitted curve in the direction sought with a large enough effect; an effect the other way counts as inactive or inconclusive; further: on the % scale 0 is the no-effect control and ±100 the full control effect); details: SH-SY5Y GLuc-SERCaMP (Gaussia luciferase released on ER calcium loss) secretion, thapsigargin, luminescence; series mostly up to 38.4 µM
Method in brief: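 GLuc-SERCaMP-expressing SH-SY5Y cells, pretreated 16 h with compound, are challenged with thapsigargin to empty ER calcium stores; after 4 h, coelenterazine is added directly to the medium and luminescence is imaged.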

[12] = target: 3',5'-cyclic-AMP phosphodiesterase 4B (Homo sapiens) (UniProt Q07343); experiment: qHTS Assay for Inhibitors of PDE-IV (AID 607; active means well fitted activation curve with a large enough effect in the main read-out, with a control signal flat, not every such curve was filed as active; further: % of control where 0% means no effect); details: HEK293 ACTOne CNG channel cells, membrane potential fluorescence; series mostly up to 22.9 µM
Sequence of 3',5'-cyclic-AMP phosphodiesterase 4B (Homo sapiens) (Q07343 whole entry, looked up): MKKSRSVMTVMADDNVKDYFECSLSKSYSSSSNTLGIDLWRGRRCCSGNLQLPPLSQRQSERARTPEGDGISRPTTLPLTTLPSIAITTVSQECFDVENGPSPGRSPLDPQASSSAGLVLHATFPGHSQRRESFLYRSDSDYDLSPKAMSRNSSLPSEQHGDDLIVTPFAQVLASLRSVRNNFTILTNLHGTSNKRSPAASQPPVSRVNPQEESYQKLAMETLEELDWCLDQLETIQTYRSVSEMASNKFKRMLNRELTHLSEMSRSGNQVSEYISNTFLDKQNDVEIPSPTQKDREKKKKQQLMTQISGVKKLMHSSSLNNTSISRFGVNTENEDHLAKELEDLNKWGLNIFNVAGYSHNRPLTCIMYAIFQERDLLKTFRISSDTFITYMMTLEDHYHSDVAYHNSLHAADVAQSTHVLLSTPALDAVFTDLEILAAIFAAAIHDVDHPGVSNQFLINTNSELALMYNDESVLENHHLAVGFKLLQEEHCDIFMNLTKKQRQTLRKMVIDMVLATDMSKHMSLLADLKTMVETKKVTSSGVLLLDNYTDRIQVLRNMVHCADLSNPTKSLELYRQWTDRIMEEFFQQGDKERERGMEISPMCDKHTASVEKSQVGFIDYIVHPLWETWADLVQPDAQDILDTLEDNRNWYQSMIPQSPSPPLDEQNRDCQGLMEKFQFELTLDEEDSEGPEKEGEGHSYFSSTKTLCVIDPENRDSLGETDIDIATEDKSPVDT
Method in brief: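 ACTOne HEK293 cells carry a modified cAMP-gated CNG channel and express endogenous PDE4; plated 1000 cells/well, compounds up to 22.9 uM final. Membrane-potential dye fluorescence (ex 535/em 590) was read; parental cells received 10 uM forskolin + 100 uM RO 20-1724.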

[13] = target: Mitogen-activated protein kinase 10 (Mus musculus) (UniProt Q61831); experiment: JNK3 AlphaScreen Assay (AID 530); details: JNK3 lysate, c-Jun phosphorylation; series mostly up to 57.1 µM
Method in brief: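 qHTS format: compounds tested as titrations against IL-1beta/TNF-alpha-activated HepG2 lysate JNK3 with biotin-GST-cJun substrate and 10 uM ATP at room temperature. Loss of anti-phospho-cJun AlphaScreen signal indicates inhibition.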

[14] = target: Glucocorticoid receptor (Homo sapiens) (UniProt P04150); experiment: GR-GFP Redistribution (AID 450;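 active means compounds whose dose series gives a full or clear partial fitted curve of increased nuclear translocation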; further: potency means the concentration at half of the fitted maximal effect); details: U2OS GR-GFP nuclear translocation, laser cytometry, 2 h
[15] = target: Cytochrome P450 2C9 (Homo sapiens) (UniProt P11712); experiment: qHTS Assay for Inhibitors and Substrates of Cytochrome P450 2C9 (AID 883; active means well fitted curve in the direction sought with a large enough effect; an effect the other way counts as inactive or inconclusive; further: on the % scale 0 is the no-effect control and ±100 the full control effect; nearly all actives have a fitted effect of over 60% in size); details: recombinant CYP2C9, luciferin-H luminescence, 60 min; series mostly up to 57.1 µM
Sequence of Cytochrome P450 2C9 (Homo sapiens) (P11712 whole entry, looked up): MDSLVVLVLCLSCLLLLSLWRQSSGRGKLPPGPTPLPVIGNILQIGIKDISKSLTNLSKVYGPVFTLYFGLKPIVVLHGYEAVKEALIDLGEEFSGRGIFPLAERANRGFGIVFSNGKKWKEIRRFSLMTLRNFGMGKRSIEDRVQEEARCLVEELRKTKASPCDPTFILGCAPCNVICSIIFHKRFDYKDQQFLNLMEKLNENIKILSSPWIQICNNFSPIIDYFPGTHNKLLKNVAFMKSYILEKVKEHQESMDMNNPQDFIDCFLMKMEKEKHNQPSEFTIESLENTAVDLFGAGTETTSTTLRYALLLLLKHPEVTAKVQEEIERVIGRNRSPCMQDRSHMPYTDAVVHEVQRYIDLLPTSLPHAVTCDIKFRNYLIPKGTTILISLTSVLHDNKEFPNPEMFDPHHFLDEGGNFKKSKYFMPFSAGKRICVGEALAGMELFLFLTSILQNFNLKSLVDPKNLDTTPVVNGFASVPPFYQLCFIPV
Method in brief: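 Human CYP2C9 (10nM) with Luciferin-H at 100uM (its KM) in 25mM KPO4; compound preincubated 10 min at 37C, then NADPH regeneration for 60 min at 37C. Luciferin read by luminescence after detection reagent; normalized to 57uM sulphaphenazole as full inhibition.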

[16] = target: Cytochrome P450 2D6 (Homo sapiens) (UniProt P10635); experiment: qHTS Assay for Inhibitors and Substrates of Cytochrome P450 2D6 (AID 891; active means well fitted curve in the direction sought with a large enough effect; an effect the other way counts as inactive or inconclusive; further: potency means the concentration at half of the fitted maximal effect; nearly all actives have a fitted effect of over 60% in size); details: recombinant CYP2D6, luciferin-ME EGE luminescence; series mostly up to 57.1 µM
Sequence of Cytochrome P450 2D6 (Homo sapiens) (P10635 whole entry, looked up): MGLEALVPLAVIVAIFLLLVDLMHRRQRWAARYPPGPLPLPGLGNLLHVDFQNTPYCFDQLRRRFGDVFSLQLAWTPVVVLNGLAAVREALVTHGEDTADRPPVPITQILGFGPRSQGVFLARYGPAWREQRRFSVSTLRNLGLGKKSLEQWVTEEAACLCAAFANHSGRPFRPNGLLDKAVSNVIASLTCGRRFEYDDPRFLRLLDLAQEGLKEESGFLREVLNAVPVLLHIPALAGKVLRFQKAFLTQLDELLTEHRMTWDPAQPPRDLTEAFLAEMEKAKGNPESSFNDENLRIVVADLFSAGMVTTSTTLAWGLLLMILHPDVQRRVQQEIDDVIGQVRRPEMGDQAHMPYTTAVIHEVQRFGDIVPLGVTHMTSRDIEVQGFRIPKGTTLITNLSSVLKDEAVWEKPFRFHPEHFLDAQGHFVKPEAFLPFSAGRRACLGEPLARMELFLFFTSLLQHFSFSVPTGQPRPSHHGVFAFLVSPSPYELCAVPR
Method in brief: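 Human CYP2D6 (5 nM) with 30 uM Luciferin-ME EGE (at Km) in 100 mM KPO4, compound preincubated 10 min, then NADPH regeneration system for 60 min at room temperature. Luciferin read by luminescence; normalized to 1.43 uM quinidine.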

[17] = Confirmation and Secondary Assay for Modulators of Hemoglobin Beta Chain Splicing at IVS2 654 locus (AID 910; active means well fitted curve in the direction sought with a large enough effect; an effect the other way counts as inactive or inconclusive;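 further: HeLa cells stably carrying EGFP split by mutant beta-globin IVS2-654 intron; % of control where 0% means no effect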); details: HeLa EGFP-654 splicing reporter, GFP fluorescence, 48 h; series mostly up to 38.3 µM
Method in brief: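 HeLa cells stably expressing EGFP interrupted by β-globin IVS2-654 intron, seeded overnight in Opti-MEM/2% FCS, then treated 2 days at 37 °C. Restored splicing read as total peak GFP intensity per well by laser scanning cytometry (488 nm excitation, 500–520 nm emission); 500 nM antisense PNA as control.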

[18] = measured here: cell count channel max response
[19] = measured here: lipid channel max response

O=S(=O)(c1ccccc1)N1CCC[C@@]2(CCN(c3ccccc3)C2)C1
-9.53%: max response [10, 19]
5.79%: max response [10, 18]
active: Potency [3] 3.98 µM | Potency [7] 5.01 µM | Potency [9] 0.316 µM
inactive: Potency [1] > 11.4 µM | activity change, negative = inhibition [2] -10.1% | activity change, negative = inhibition [4] -13.8% | activity, negative = inhibition [5] -4.22% | Potency [6] > 46 µM | Potency [8] | activity change, negative = inhibition [10] -16% | Potency [11]

Cn1cccc1C(=O)N1CCC2(CC1)CCN(c1ccccc1)CC2
16.6%: max response [10, 19]
active: Potency [3] 12.6 µM | Potency [8] 15.8 µM
inactive: Potency [1] > 11.4 µM | activity change, negative = inhibition [2] -11.3% | activity change, negative = inhibition [4] 20.8% | activity, negative = inhibition [5] -1.51% | Potency [6] > 46 µM | Potency [12] | Potency [7] | activity change, negative = inhibition [10] 5.03% | Potency [11]
9.38%: max response [10, 18]

COc1ccc(NC(=O)N2CC[C@@]3(CCCN(C(=O)c4ccc(OC)cc4)C3)C2)cc1
22%: max response [10, 18]
26.4%: max response [10, 19]
inactive: Potency [1] > 11.4 µM | activity change, negative = inhibition [2] 5.18% | activity change, negative = inhibition [4] 10.5% | activity, negative = inhibition [5] 2.5% | outcome [13] | Potency [12] | Potency [8] | activity change, negative = inhibition [10] 3.11% | Potency [11]
active: Potency [3] 25.1 µM

COc1ccc(NC(=O)N2CCC3(CC2)CCN(C(=O)c2csnn2)CC3)cc1
inactive: Potency [1] > 11.4 µM | activity change, negative = inhibition [2] -4.35% | activity change, negative = inhibition [4] 3.59% | activity, negative = inhibition [5] -12% | outcome [13] | Potency [12] | Potency [8] | activity change, negative = inhibition [10] 8.17% | Potency [11]
active: Potency [3] 6.31 µM
29.5%: max response [10, 19]
17.2%: max response [10, 18]

N#Cc1cccc(NC(=O)N2CCC3(CC2)CCN(C(=O)c2ccco2)CC3)c1
18.9%: max response [10, 19]
10.3%: max response [10, 18]
inactive: Potency [1] > 11.4 µM | activity change, negative = inhibition [2] -7.83% | Potency [3] | activity change, negative = inhibition [4] -8.92% | activity, negative = inhibition [5] 4.51% | Potency [6] > 46 µM | Potency [12] | Potency [7] | activity change, negative = inhibition [10] 6.33% | Potency [11]

Cc1nc2cnc(N(C)C)nc2n(Cc2ccc(F)cc2)c1=O
inactive: Potency [1] > 11.4 µM | activity change, negative = inhibition [2] 3.79% | activity change, negative = inhibition [4] 1.01% | Potency [14] > 9.22 µM | Potency [6] > 46 µM | outcome [13] | Potency [15] | Potency [8] | activity change, negative = inhibition [10] 5.88% | Potency [11]
active: Potency [3] 2 µM | Potency [7] 0.0251 µM | Potency [9] 1.58 µM
21.5%: max response [10, 19]
15%: max response [10, 18]

COCC(=O)N1CCC2(CC1)CCN(C(=O)Nc1ccc(OC)cc1)CC2
13.2%: max response [10, 18]
inactive: Potency [1] > 11.4 µM | activity change, negative = inhibition [2] -6.71% | Potency [3] | activity change, negative = inhibition [4] 6.08% | Potency [6] > 46 µM | outcome [13] | Potency [12] | activity change, negative = inhibition [10] 4.36% | Potency [11]
20.1%: max response [10, 19]

O=C(c1ccncc1)N1CCC2(CC1)CCN(c1cccc(-c3ccccc3)c1)CC2
19.1%: max response [10, 18]
active: Potency [3] 20 µM | Potency [16] 7.94 µM
21.6%: max response [10, 19]
inactive: Potency [1] > 11.4 µM | activity change, negative = inhibition [2] -1.52% | activity change, negative = inhibition [4] 4.67% | activity, negative = inhibition [5] -12.5% | Potency [6] > 46 µM | Potency [12] | activity change, negative = inhibition [10] 1.19% | Potency [11]

CC(C)NC(=O)N1CC2(CCN(C(=O)c3ccncc3)CC2)C1
15.6%: max response [10, 19]
11.6%: max response [10, 18]
inactive: Potency [1] > 11.4 µM | activity change, negative = inhibition [2] 13% | Potency [3] | activity change, negative = inhibition [4] 10.6% | activity, negative = inhibition [5] 7.63% | outcome [13] | Potency [12] | Potency [8] | activity change, negative = inhibition [10] -0.244% | Potency [11]

c1ccc(-c2ccc(N3CC4(CCNCC4)C3)cc2)cc1
-25%: max response [10, 18]
inactive: Potency [1] > 11.4 µM | activity change, negative = inhibition [2] 5.34% | activity change, negative = inhibition [4] 4.74% | activity, negative = inhibition [5] 4.95% | Potency [6] > 46 µM | Potency [12] | Potency [8] | activity change, negative = inhibition [10] -2.41% | Potency [11]
active: Potency [3] 15.8 µM
-25.6%: max response [10, 19]

Cc1cccc(CNc2ncncc2-c2cccc(C#N)c2)c1
active: Potency [3] 2.51 µM | Potency [7] 0.199 µM | Potency [9] 3.98 µM
inactive: Potency [1] > 11.4 µM | activity change, negative = inhibition [2] 0.377% | activity change, negative = inhibition [4] -8.33% | Potency [14] > 46 µM | Potency [6] > 46 µM | outcome [13] | Potency [12] | Potency [8] | outcome [17] | activity change, negative = inhibition [10] 4.89% | Potency [11]
15.9%: max response [10, 19]
9.06%: max response [10, 18]
